Screening data: PubChem, National Center for Advancing Translational Sciences (NCATS)
Sampled rows, rich in hits. Any-hit rate of the full collection: about 8.3%.
Giardia killer – Giardia lamblia killing; 0.15% of 340,000 active; Giardia lamblia trophozoite viability; activity change, % at 7.66 µM, hits read low; in the data active means activity change below about -80%; inconclusive means between about -30% and that limit;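 further: parasites exposed to compound for two days anaerobically before the ATP read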
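Luminescence from cellular ATP indicates surviving trophozoites (100 cells/well) following 48 hrs anaerobic compound treatment at 37 deg C; signal develops 15-30 min at room temperature.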
MCF10A rerep – inducers of DNA re-replication in MCF 10A breast cells | AID 624296 | MCF 10A DNA re-replication, Hoechst nuclear intensity, 48 h | 2.9% of 350,000 active | Potency, µM (series often up to 46.1 µM), actives largely listed as activators; further: nearly all actives have a fitted effect of over 50% in size
VP16 counter – inhibits Gal4-VP16 luciferase reporter, ROR gamma counter-screen; 3.5% of 310,000 active; AID 2546; Potency, µM (top dose mostly 53.6 µM), actives largely listed as inhibitors; Drosophila S2 Gal4-VP16 UAS-luciferase, luminescence, 20 h;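 further: Gal4-VP16 expression switched on by copper sulfate through the metallothionein promoter; nearly all actives have a fitted effect of over 50% in size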
BCR signal inh – chronic active BCR signaling inhibition; ABC-DLBCL IkBa-CBG/CBR reporter, luminescence ratio, 4 h; Potency, µM (top dose mostly 46.1 µM), actives largely listed as inhibitors; 0.05% of 340,000 active; AID 493014; active means well fitted inhibition curve with a large enough effect in the signal ratio, with a control signal flat, not every such curve was filed as active; inconclusive means small, poorly fitted or top-dose-only effect, or effect the other way, or a change in a side signal; the % refers to the signal ratio
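Cell line TMD8 (human ABC DLBCL), stably expressing tet-inducible CBG68-IkBa fusion and CBR; IMDM/0.5% FBS; cpd up to 46 uM; dox induction, 4 h, 37C/5% CO2; dual luminescence; green/red ratio; MG132 control.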
SW480 rerep – induces DNA re-replication in SW480 colon adenocarcinoma cells | Potency, µM (series often up to 46.1 µM), hits mostly activators | 1.8% of 340,000 active | SW480 DNA re-replication, Hoechst DNA content imaging, 48 h; further: nearly all actives have a fitted effect of over 55% in size
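Hoechst fluorescence of nuclei (405 nm excitation, 500-530 nm emission) measured by plate-scanning imager after 48 hr compound exposure at 37 C; re-replication scored as increased number of nuclei with elevated intensity.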
RORgamma inh – ROR gamma (mouse) transcription inhibition; P51450; Drosophila S2 Gal4-RORgamma UAS-luciferase reporter, 20 h; Potency, µM (doses to about 53.6 µM), usual class: inhibitors; 5.4% of 310,000 active; further: nearly all actives have a fitted effect of over 60% in size
Target sequence (P51450 whole entry, looked up, the tested form may be a part): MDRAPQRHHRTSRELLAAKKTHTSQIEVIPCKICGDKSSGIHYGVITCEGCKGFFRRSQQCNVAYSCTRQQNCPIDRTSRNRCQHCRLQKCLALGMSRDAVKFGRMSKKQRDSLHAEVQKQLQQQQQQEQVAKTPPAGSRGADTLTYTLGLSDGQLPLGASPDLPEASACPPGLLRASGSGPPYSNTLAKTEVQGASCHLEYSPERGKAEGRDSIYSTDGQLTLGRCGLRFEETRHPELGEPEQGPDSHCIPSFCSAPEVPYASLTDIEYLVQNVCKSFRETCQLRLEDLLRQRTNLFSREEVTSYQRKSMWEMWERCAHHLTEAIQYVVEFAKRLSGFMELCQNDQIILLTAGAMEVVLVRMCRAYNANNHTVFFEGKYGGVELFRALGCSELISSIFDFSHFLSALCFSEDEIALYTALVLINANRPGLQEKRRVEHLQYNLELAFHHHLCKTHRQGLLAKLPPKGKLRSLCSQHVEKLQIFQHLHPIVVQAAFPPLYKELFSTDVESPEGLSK
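Read-out: Photinus luciferase luminescence; inhibitors lower reporter signal. Insect Schneider cells with Gal4-ROR gamma fusion under metallothionein promoter, UAS reporter; 700 uM final copper sulfate induction, 20 hr, ambient temperature.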
Of the large screens only hits and unclear results are named; the others gave an inactive call. Unless noted, the call rests on the fitted dose curve; in most records, active means well fitted curve in the direction sought with a large enough effect; inconclusive means small, poorly fitted or top-dose-only effect, or another doubt; inactive means no such curve, though single readings can be large; an effect the other way counts as inactive or inconclusive.

Cc1ccc2nc3c(cc(C(=O)NCC4CCCO4)c(=N)n3CC3CCCO3)c(=O)n2c1 (stereo not drawn)	MCF10A rerep 2.9µM, SW480 rerep inconclusive
COC(=O)C1=C(C)N=C2SC(C#N)=C(N)N2C1c1ccc(OC)cc1 (stereo not drawn)	none
COc1ccccc1NC(=S)NCC1CCCCC1	MCF10A rerep inconclusive, VP16 counter 13µM, SW480 rerep 9.2µM, RORgamma inh 4.5µM
O=C(CNC(=S)N(Cc1ccccc1)Cc1ccccc1F)NCc1ccc(Cl)cc1	MCF10A rerep 23µM, BCR signal inh inconclusive, RORgamma inh 2µM
Cc1ccc(S(=O)(=O)N2CCN(C(=O)c3ccc4ccccc4n3)CC2)c(C)c1	BCR signal inh inconclusive (no result: VP16 counter, RORgamma inh)
CCCn1c(SC(C)C(=O)NCC2CCCO2)nc2sc(CC)cc2c1=O (stereo not drawn)	Giardia killer inconclusive
OCC(O)CN1CCCC1 (stereo not drawn)	none
Cc1ccc(S(=O)(=O)N2CCC(c3nc(-c4cccs4)nc4ccccc34)CC2)cc1	none (no result: MCF10A rerep, VP16 counter, BCR signal inh, SW480 rerep, RORgamma inh)
CC(=O)c1ccc(NC(=S)NNC(=O)NC2CCCCC2)cc1	VP16 counter inconclusive, BCR signal inh inconclusive, RORgamma inh inconclusive
O=C(C1CC1)N(Cc1nc2ccccc2c(=O)[nH]1)Cc1cccs1	RORgamma inh inconclusive
CC1=C(C(=O)N(C)C)C(c2ccc(N3CCOCC3)cc2)NC(=O)N1 (stereo not drawn)	MCF10A rerep 0.92µM, BCR signal inh inconclusive, SW480 rerep 18µM
Cc1nc2cc(NCc3nc4ccccc4n3Cc3ccccc3)ccc2n1C	MCF10A rerep inconclusive, BCR signal inh inconclusive
Cc1cc(N2CCOCC2)ccc1/C=C1\SC(=O)N(C(C)C)C1=O	BCR signal inh inconclusive, RORgamma inh inconclusive
CSc1cccc(NC(=S)NC(=O)CCc2ccccc2)c1	MCF10A rerep 16.4µM, VP16 counter 8.91µM, BCR signal inh inconclusive, SW480 rerep inconclusive, RORgamma inh 3.16µM
COc1c2c(cc(O)c1C(C)=O)OC(C)(C)C=C2	none (no result: VP16 counter, BCR signal inh, RORgamma inh)
O=C(CC(Nc1ccc(Cl)cc1Cl)C(=O)O)c1ccccc1 (stereo not drawn)	MCF10A rerep inconclusive, VP16 counter inconclusive, RORgamma inh 13µM
COC(=O)c1sc(NC(=O)c2c(OC)cccc2OC)c(C#N)c1C	BCR signal inh inconclusive
O=[N+]([O-])c1cc([N+](=O)[O-])c2cccnc2c1Oc1ccccc1O	MCF10A rerep inconclusive, VP16 counter inconclusive, RORgamma inh 18µM
CCCCN1C(=O)C(=O)N(CC(=O)N2CCc3ccccc32)C1=O	none (no result: VP16 counter, RORgamma inh)
CC(C)(C)c1ccc(C(=O)Nc2ccc(CC(=O)O)cc2)o1	VP16 counter 0.79µM, BCR signal inh inconclusive, RORgamma inh 0.79µM
Cc1ccc(N(CCC#N)C(=O)CCl)cc1C	MCF10A rerep 23.1µM, BCR signal inh inconclusive, SW480 rerep 7.31µM, RORgamma inh inconclusive
CCN(CC)Cc1nc2c(c(=O)[nH]1)C(CC)(CC)Cc1ccccc1-2	VP16 counter 5.01µM, RORgamma inh 1.58µM
O=C(COc1ccc(Cl)cc1Cl)Nc1ccc(Cl)cn1	Giardia killer inconclusive, VP16 counter inconclusive, RORgamma inh inconclusive
COn1c(-c2ccc(Cl)cc2)nc2ncccc21	none
CC(c1nnc(SCC(=O)N(C)C2CCS(=O)(=O)C2)n1-c1ccccc1)N(C)C (stereo not drawn)	none (no result: VP16 counter, RORgamma inh)
COC(=O)/C=C\C(C#N)(C#N)N=Cc1ccc(OC)cc1	MCF10A rerep 13µM, SW480 rerep 6.51µM (no result: VP16 counter, BCR signal inh, RORgamma inh)
CCSc1nnc(NC(=O)CSc2nccn2-c2cc(C)cc(C)c2)s1	VP16 counter inconclusive, RORgamma inh 14µM
COC(=O)c1ccc(C=O)cc1	none (no result: Giardia killer, MCF10A rerep, BCR signal inh, SW480 rerep)
O=C(Nc1ccc(S(=O)(=O)N2CCCC2)cc1)C1CCCN1C(=O)c1cccs1 (stereo not drawn)	none
CCOC(=O)c1c(-c2ccc(F)cc2)csc1NC(=O)C1CCCO1 (stereo not drawn)	none
S=c1[nH]nc(CCSCc2ccccc2)n1-c1ccccc1	RORgamma inh 2.8µM
O=C(Nc1nccs1)c1ccc(COc2c(F)c(F)cc(F)c2F)o1	none (no result: VP16 counter, RORgamma inh)
CC(C)c1ccc(OCc2ccc(C(=O)N3CCN(c4ccccn4)CC3)cc2)cc1	MCF10A rerep 23µM, VP16 counter inconclusive, BCR signal inh inconclusive, RORgamma inh inconclusive
Cc1cc(C)c2c(NC(=S)Nc3ccccc3)n[nH]c2n1	VP16 counter 3.2µM, RORgamma inh 1.1µM
O=C1CC(c2cccs2)c2cc3c(cc2N1)OCCO3 (stereo not drawn)	MCF10A rerep 18µM
CCN(CC)CCOC(=O)c1ccc(NC(=O)CCCN2C(=O)/C(=C/c3cccs3)SC2=S)cc1	MCF10A rerep inconclusive, VP16 counter 11.2µM, BCR signal inh inconclusive, SW480 rerep inconclusive, RORgamma inh 22.4µM
CCCC(=O)NC(=S)Nc1ccc(N2CCN(C(=O)c3cccs3)CC2)cc1	MCF10A rerep inconclusive, VP16 counter inconclusive, RORgamma inh 7.9µM
COc1cc(SC)ccc1C(=O)Nc1nc2ccccc2[nH]1	Giardia killer -98.6, VP16 counter 0.316µM, BCR signal inh inconclusive, RORgamma inh 0.1µM
O=C(NC(=S)NCc1ccccc1)c1ccc(Br)cc1	MCF10A rerep inconclusive (no result: VP16 counter, BCR signal inh, RORgamma inh)
COc1ccc(C2=Nn3c(nnc3-c3ccccc3C(F)(F)F)SC2)cc1OC1CCOC1 (stereo not drawn)	none (no result: VP16 counter, RORgamma inh)
CCCCn1c(N)c(N(CCOC)C(=O)CSCc2ccc(C)cc2)c(=O)[nH]c1=O	BCR signal inh inconclusive (no result: VP16 counter, RORgamma inh)
O=C1CC2(CCCC2)Oc2ccc(F)cc21	none (no result: VP16 counter, BCR signal inh, RORgamma inh)
O=C(CSCC(=O)Nc1ccccc1)N/N=C/c1c(O)ccc2ccccc12	MCF10A rerep inconclusive, VP16 counter 3.55µM, BCR signal inh inconclusive, SW480 rerep inconclusive, RORgamma inh 1µM
Cc1ccc2nc(/C(C#N)=C\c3ccc(Oc4ccc(C(F)(F)F)cc4[N+](=O)[O-])cc3)[nH]c2c1	SW480 rerep 13µM
Cc1ccc(S(=O)(=O)N(C)C)cc1NC(=O)c1ccccc1SCC(=O)N1CCCC1	BCR signal inh inconclusive (no result: VP16 counter, RORgamma inh)
Cc1ccc(C(=O)NCCNS(=O)(=O)c2ccccc2)cn1	none
O=C(Nc1ccccc1Cl)N(Cc1nc2ccccc2c(=O)[nH]1)Cc1cccs1	VP16 counter inconclusive, RORgamma inh 11.2µM
Oc1nc(Nc2ccc(F)cc2)sc1/C=C1\C=Nc2ccccc21	MCF10A rerep 21µM, BCR signal inh inconclusive, SW480 rerep inconclusive, RORgamma inh inconclusive
COc1ccc(CCNC(=O)c2nn(C)c3c2CS(=O)(=O)c2ccccc2-3)cc1OC	MCF10A rerep inconclusive, SW480 rerep 23.1µM
O=C(CN(Cc1ccccc1)C(=O)CSc1nnc(COc2ccccc2)o1)NC1CCCC1	none
